TRHR enhancer: allosterically enhances the human TRH receptor; 360,000 tested, 0.66% active; AID 493056; enhancement, % at 2 µM; TRHR cells, fluo-8 calcium fluorescence, EC20 TRH enhancement; in the data active means enhancement above about 30%; further: 0% is about no effect
Target sequence (P34981 whole entry, looked up): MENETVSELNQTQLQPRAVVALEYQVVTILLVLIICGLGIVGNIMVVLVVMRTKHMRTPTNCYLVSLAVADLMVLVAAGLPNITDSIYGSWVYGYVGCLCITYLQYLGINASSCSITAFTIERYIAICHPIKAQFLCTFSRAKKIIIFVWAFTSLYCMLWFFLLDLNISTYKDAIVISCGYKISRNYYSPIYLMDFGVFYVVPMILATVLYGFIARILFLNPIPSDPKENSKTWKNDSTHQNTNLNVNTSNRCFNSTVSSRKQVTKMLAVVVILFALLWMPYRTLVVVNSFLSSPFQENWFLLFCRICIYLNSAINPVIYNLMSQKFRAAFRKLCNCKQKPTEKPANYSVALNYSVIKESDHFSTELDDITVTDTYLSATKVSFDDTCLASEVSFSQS
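TRHR-expressing cells loaded with fluo-8 calcium dye were read kinetically (ex 480/em 530) during compound addition, then stimulated with an EC20 of TRH (10 nM final). Enhancement of the Gq-mediated intracellular calcium response was scored.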
D1 PAM: potentiators of human D1 dopamine receptor | HEK293 TREx D1 cells, calcium flux, dopamine EC20 potentiation | potentiation, % at 10 µM | 360,000 tested, 0.036% active; in the data active means potentiation above about 30%; further: 0% is about no effect
TRHR agonist: activates the human TRH receptor | AID 493084 | TRHR cells, calcium flux fluo-8, FDSS agonist mode | P34981 | 360,000 tested, 0.18% active | activation, % at 2 µM; further: 0% is about no effect
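Fluo-8-loaded TRHR cells; 10 s baseline, compound added, kinetic Ca2+ fluorescence read 1/s, agonist mode.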
D1 ag: activates the human D1 dopamine receptor | HEK293 T-REx D1 cells, calcium flux, agonist mode | AID 504660 | P21728 | 360,000 tested, 1% active | activation, % at 2 µM; further: 0% is about no effect
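Tetracycline-induced HEK293 TREx D1 cells, force-coupled to calcium signalling, were dye-loaded with a no-wash calcium kit. Compound was pin-added after a 10 s baseline. Fluorescence was read kinetically at 1 cycle/s for 180 s, with calcium rises flagged as agonism.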
D1 antag: antagonists of human D1 dopamine receptor. activity change, negative = inhibition, % at 10 µM. HEK293 TREx D1 cells, calcium flux, dopamine EC80; stronger effect = lower value. 360,000 tested, 3.2% active. AID 504652. P21728; in the data active means activity change below about -30%; further: on the % scale 0 is the no-effect control and ±100 the full control effect
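Compound effects on dopamine-evoked calcium signalling were measured in tetracycline-induced HEK293 Trex D1 cells. Dopamine at EC80 followed a 180 s compound pre-read, and fluorescence was tracked kinetically for 180 s more.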
* = called active by the depositor; nt = no result given; ! = not confirmed by another sample. A selection: hits, their analogues and other compounds. The true share with any hit is near 4.7%. Unless noted, no stated cut-off is given here; in the data, active means activation above about 30%; inactive means the rest.

SMILES | TRHR enhancer | D1 PAM | TRHR agonist | D1 ag | D1 antag
COc1cc(/C=C2\SC(=S)N(CCC(=O)Nc3ccccc3)C2=O)cc(OC)c1OC | 1.5 | 0.3 | 13.7 | 45.5* | 5.9
NC(=O)c1cc(C(=O)Cc2ccc(Cl)cc2)c[nH]1 | -3.0 | 1.9 | 0.2 | 0.5 | -5.8
O=C(O)CCCC(=O)Nc1ccc(Br)cc1 | 16.6 | -7.2 | 0.1 | 0.7 | -9.8
COc1cc(/C=C2\NC(=S)N(C)C2=O)ccc1O | -1.1 | -1.9 | 10.2 | 16.2 | -4.7
O=[N+]([O-])c1ccc(N/N=C/c2sc(N3CCOCC3)nc2-c2ccccc2)c(S(=O)(=O)Nc2ccccc2Cl)c1 | -9.2 | -5.2 | 18.8 | 79.3* | -34.4*
Cc1nc2c(-c3ccccc3)c(C)nn2c(SCC(N)=O)c1Cc1ccccc1 | 34.3* | -3.4 | 0.4 | -0.7 | 10.4
CC(C)C(=O)Nc1ccc(NC(=O)c2ccc([N+](=O)[O-])cc2Cl)cc1 | 4.5 | -3.5 | 0.8 | 3.3 | -59.4*
COc1ccc(C2CC(=O)c3cc(-c4nc(-c5ccc(C)cc5)cs4)c(=O)[nH]c3C2)cc1 (configuration not stated) | 5.6 | -0.6 | 1.8 | 6.2 | -9.8
C=CCN(c1ccccc1)S(=O)(=O)c1cccc(C(=O)OCC(=O)NC2CC2)c1 | 4.9 | -4.2 | -0.2 | 6.3 | -33.6*
COc1ccccc1NC(=S)N1CCNC(=O)C1CC(=O)Nc1cccc(C)c1 (configuration not stated) | -4.1 | -6.0 | -1.1 | 0.9 | 5.5
CCOC(=O)CCN(c1ccccc1)S(=O)(=O)c1cc(-c2cc(C)no2)ccc1C | 0.5 | -3.9 | 0.3 | 10.0 | -5.8
CCCCN(C(=O)c1ccc(NC(=O)C(C)C)cc1)c1ccccc1 | -12.1 | -1.6 | -0.7 | 0.9 | 0.4
C=CCSc1nnc(NC(=O)c2cn(CC)c3nc(C)ccc3c2=O)s1 | -3.7 | 4.0 | 0.0 | 1.4 | 9.2
CC(C)COc1ccc(C(=O)Nc2onc3c2CCCC3)cc1 | -2.2 | -0.6 | -1.0 | 9.5 | -44.9*
Cc1cc(C)c(C2=Nn3c(C)nnc3SC2C)cc1C (configuration not stated) | -5.0 | nt | -1.7 | 8.3 | -1.9
COc1ccccc1N1CCN(C(CNC(=O)C(=O)NCc2ccc(F)cc2)c2cccnc2)CC1 (configuration not stated) | -2.1 | -2.5 | -1.2 | 33.0* | -1.6
Cc1ccc(S(=O)(=O)N2CCCCC2)cc1NC(=O)C1=NN(c2ccccc2)C(=O)CC1 | -6.0 | -9.2 | 0.2 | 5.8 | -43.9*
CCC(=O)N1c2ccccc2CC1C(=O)NCCCN1CCN(c2cccc(Cl)c2)CC1 (configuration not stated) | 3.0 | -1.1 | -0.6 | 0.8 | -52.8*
O=C(C1CCC(=O)N(C2CC2)C1)N1CCC(Oc2cccc(C(F)(F)F)c2)CC1 (configuration not stated) | -7.5 | -1.1 | 0.3 | 3.3 | -20.6
OCCNCCCCOc1ccc(OCc2ccccc2)cc1 | 13.8 | -14.3 | 1.0 | 46.5* | -30.6*
CC1(c2ccc(OC(F)F)cc2)NC(=O)N(CC(=O)N2CCN(C(=O)c3ccco3)CC2)C1=O (configuration not stated) | -2.8 | -0.6 | 0.0 | 2.3 | -30.2*
Cn1nnnc1Sc1ncnc2scc(-c3cccc(Cl)c3)c12 | -5.5 | 5.7 | -1.4 | 4.0 | 13.6
CCNC(=O)C/C(C)=N/NC(=O)C12CC3CC(CC(C3)C1)C2 | 0.5 | -4.3 | -0.5 | 0.5 | -31.9*
CN(CCCNC(=O)C1CCC(=O)N1Cc1ccccc1Cl)c1ccccc1 (configuration not stated) | -13.0 | 0.8 | -0.2 | 0.9 | -9.9
N=C1/C(=C/c2coc3ccccc3c2=O)C(=O)N=C2SC(c3ccco3)=NN12 | -2.3 | 9.3 | 6.1 | 16.0 | 6.5
SMILES | TRHR enhancer | D1 PAM | TRHR agonist | D1 ag | D1 antag
COc1ccc(N(CC(=O)NCc2ccc(C)cc2)S(=O)(=O)c2c(C)noc2C)cc1 | -6.4 | -2.6 | 0.3 | -0.3 | -0.8
O=C(Cc1ccccc1)NCCc1csc2nc(-c3ccc(Cl)cc3)nn12 | -6.7 | -3.5 | -0.1 | 4.3 | -3.0
COc1ccccc1NC(=O)Cn1c2ccccc2c2nc3n(c(=O)c21)CCS3 | 7.1 | -4.4 | 0.0 | 1.7 | -44.3*
CC(=O)N1CCN(c2ccc([N+](=O)[O-])cc2)CC1 | 3.6 | -4.1 | -0.1 | 3.1 | 4.3
O=C(Nc1ccc(Cc2ccncc2)cc1)c1ccc(Br)o1 | -4.3 | -8.2 | -0.6 | 1.3 | -9.3
CCCc1cc(=O)[nH]c(SCC(=O)NCC2COc3ccccc3O2)n1 (configuration not stated) | -3.5 | 2.8 | 0.4 | 0.9 | 22.2
CN1CCN(S(=O)(=O)c2cccc(C(=O)Oc3ccccc3Cl)c2)CC1 | -5.3 | -3.5 | 0.0 | 17.1 | -0.3
CC(C)(C)c1ccc(C(=O)NNC(=O)c2cccc(-n3cnnn3)c2)cc1 | 3.6 | 0.2 | 0.3 | 2.6 | -6.1
O=C(CN1C(=O)NC2(CCCC2)C1=O)Nc1ccccc1N1CCCC1 | 2.0 | 2.3 | -0.1 | 4.0 | -8.3
CCN(C(=O)c1cc(S(=O)(=O)N2CCCCC2)c[nH]1)c1ccc(OC)cc1 | 6.9 | -3.2 | -0.9 | 0.4 | -0.5
CNC(=S)N(CCO)Cc1cc2cc3c(cc2[nH]c1=O)OCO3 | 6.4 | -2.2 | 0.9 | 2.3 | -17.2
Cc1ccc(CNC(=O)c2ccc(-c3nc(CS(=O)(=O)c4ccc(C)cc4)c(C)o3)cc2)cc1 | 4.7 | -0.6 | 0.5 | 0.1 | -1.0
O=C(Cc1ccccc1)NCCN1CCCC1 | 0.3 | -10.7 | 0.3 | 3.7 | -39.3*
Cc1cc(=O)oc2cc(OC(C)C(=O)NC3CCCC3)ccc12 (configuration not stated) | -4.6 | -6.0 | -0.5 | 2.0 | -6.1
CN1CCN(C(=O)c2ccc3c(c2)N(Cc2ccc(F)cc2)C(=O)c2ccccc2S3(=O)=O)CC1 | -7.7 | -0.3 | 0.1 | 0.3 | 20.9
O=C(Nc1ccc(F)cc1)c1cc(S(=O)(=O)N2CCOCC2)cs1 | 2.2 | 0.4 | -0.6 | 1.8 | -60.7*
O=C(OCc1ccc([N+](=O)[O-])cc1)C1CC(=O)N(CCc2ccccc2)C1 (configuration not stated) | 1.6 | -4.3 | 0.0 | 7.3 | -40.2*
COc1ccc(NC(=S)N(Cc2ccccn2)Cc2ccccc2Cl)cc1 | -3.1 | 0.8 | -0.1 | -1.0 | 5.1
COC(=O)c1ccc(OS(=O)(=O)c2ccc(NC(C)=O)cc2)cc1 | -4.1 | -8.2 | 1.1 | 21.3 | -34.7*
Cc1nn(C(=O)/C(C#N)=C/N(C)C)c(C)c1C | -3.6 | 9.2 | 0.0 | 2.3 | -9.0
CSC1=NCCN1S(=O)(=O)c1ccc(NC(C)=O)cc1 | 0.7 | -4.5 | 0.1 | 1.1 | 8.4
O=C(c1c(F)cccc1F)N1CCCC(c2nc(-c3ccc(F)cc3)no2)C1 (configuration not stated) | 2.8 | 2.0 | 0.5 | 6.0 | -31.0*

From PubChem BioAssay
